Assay outcomes from PubChem.
ALDH1A1 block: inhibitors of human aldehyde dehydrogenase 1A1; 7.3% of 220,000 active; AID 1030; P00352; Potency, µM (doses to about 75.3 µM), inactives show top-dose activity, negative = inhibition, actives largely listed as inhibitors; Purified ALDH1A1, NADH fluorescence, propionaldehyde substrate;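 also: potency is read from the fitted curve at half-maximal effect; plate controls were no enzyme wells and a reference inhibitor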
Target sequence (P00352 whole entry, looked up): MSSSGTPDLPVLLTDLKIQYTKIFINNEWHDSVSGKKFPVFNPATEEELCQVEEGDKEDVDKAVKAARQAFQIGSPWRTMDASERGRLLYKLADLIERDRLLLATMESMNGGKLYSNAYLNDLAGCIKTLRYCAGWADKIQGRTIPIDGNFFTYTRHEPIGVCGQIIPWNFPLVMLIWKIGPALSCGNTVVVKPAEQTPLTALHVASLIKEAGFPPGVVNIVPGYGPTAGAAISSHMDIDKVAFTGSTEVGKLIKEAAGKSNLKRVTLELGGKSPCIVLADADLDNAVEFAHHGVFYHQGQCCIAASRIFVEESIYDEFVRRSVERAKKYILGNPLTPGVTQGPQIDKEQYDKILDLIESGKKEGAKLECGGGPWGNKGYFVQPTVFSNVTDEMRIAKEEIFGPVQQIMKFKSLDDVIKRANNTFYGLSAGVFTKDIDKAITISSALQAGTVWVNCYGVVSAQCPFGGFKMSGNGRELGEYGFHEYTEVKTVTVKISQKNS
PNC assembly inh: inhibitors of perinucleolar compartment assembly; AID 2417; activity change (PNC), negative = inhibition, % at 10 µM; 3.1% of 140,000 active; PC3M PTB-GFP, PNC prevalence imaging, 16 h; hits give low values;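 active = readout at or below -70, meaning at least 70% loss of cells showing the perinucleolar compartment, a nuclear body marking cancer cells; inconclusive = readout between -30 and a set limit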;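 also: plate controls were DMSO wells for no effect and camptothecin positive control wells for full effect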
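Compounds are pinned in duplicate onto adhered PC3M cells stably expressing GFP-tagged PTB and incubated 16 h at 37 C. Cells are then fixed, nuclei stained with Hoechst, and PNC-positive cells counted.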
HPGD inh: HPGD (human) dehydrogenase inhibition. Potency, µM, inactives show top-dose activity change, negative = inhibition, most hits filed as inhibitors. 4.3% of 150,000 active. P15428. purified HPGD, NADH fluorescence kinetic, PGE2 substrate; also: potency is read from the fitted curve at half-maximal effect
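20 nM HPGD preincubated 15 min at room temperature with compound in 50 mM Tris-HCl pH 8, 0.01% Tween 20. Started with 1 mM NAD+ and 30 uM prostaglandin E2; NADH fluorescence (360/450 nm) read 5 times over 30-s intervals, last minus first.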
* marks the source's active call; other numbers are inactive results; ? = inconclusive; nt = no result shown; [ ] = another dose, or the depositor's remark. Shown are actives, neighbours in structure and some others; about 11% of the full set was active somewhere. Unless noted, calls follow the shape of the dose curve; as a rule, active = well fitted inhibition curve with a large enough effect (not every such curve was filed as active); inconclusive = small, poorly fitted or top-dose-only effect, or another doubt; inactive = no such curve, though single readings can be large or run the other way. Unless noted, % is scaled to controls: 0 for no effect and ±100 for the full control effect.

SMILES	ALDH1A1 block	PNC assembly inh	HPGD inh
COc1ccc(NCC(=O)Nc2ccc(Br)cc2F)c(OC)c1	1.6µM*	nt	nt
S=c1nc(SCc2ccccc2)[nH]c2ccccc12	-4%	nt	nt
COc1ccc(Nc2nc(C(=O)N3CCc4ccccc4C3)cs2)cc1	-4%	nt	nt
CSCCC(NC(=O)c1cccc([N+](=O)[O-])c1)C(=O)O (centres undefined)	3%	-22	-7%
CN(C)CCCN(C(=O)c1cccs1)c1nc(-c2ccccc2)cs1	-1%	-17	-3%
CCC/C=C(\CCC)C(NC(=O)CCc1ccccc1)c1ccc(C(F)(F)F)cc1 (centres undefined)	-2%	nt	-19%
Cc1onc(-c2ccc(Cl)cc2Cl)c1-c1csc(N/N=C/c2ccccc2)n1	-1%	nt	nt
O=c1c2ccccc2nc(-c2ccco2)n1/N=C/c1ccccc1O	-15%	?	-2%
CS(=O)(=O)c1ccc(Cl)c(NC(=O)c2cccc(Br)c2)c1	-11%	14	-16%
CC(=O)c1ccc(Nc2c3c(c(C#N)c4nc5ccccc5n24)CCC3)cc1	7%	15	-14%
CCOCC(=O)Nc1ccc(Br)c(C)c1	14µM*	nt	nt
COc1ccc(NC(=S)NCCCN2CCN(C3CCCCC3)CC2)cc1	-8%	-24	-5%
COc1ccc(S(=O)(=O)N(C)c2ccc(C(N)=O)cc2)cc1	-5%	-2	-7%
CCOc1ccc(C(C)=O)cc1N1C(=O)C2C3C=CC(O3)C2C1=O (centres undefined)	22µM*	6	28µM*
COC(=O)c1sc2ccccc2c1C(=O)OC	-3%	?	-8%
C/C=C(\CS(=O)(=O)c1ccccc1)S(=O)(=O)c1ccccc1	8.9µM*	-4	-12%
CN(C)CCNc1ccccn1	14%[13.5 µM]	nt	-9%
O=C(NCCCN1CCOCC1)c1ccc(CSc2ccc(Cl)cc2)cc1	1%	nt	nt
COc1cc(C(=O)N/N=C(\Cc2ncc[nH]2)c2ccccc2)cc(OC)c1OC	3%	nt	nt
COc1ccc2cnn(Cc3ccccc3)c(=O)c2c1OC	3.5µM*	-27	nt
CCOC(=O)C1(CCCc2ccccc2)CCN(C(=O)CCC2=NNC(=O)CC2)CC1	2µM*	nt	nt
Nc1ccc(C(=O)c2cccs2)cc1	-1%	13	22µM*
COc1cc2c(C(=O)NCc3ccc(C)o3)cn(CC(C)C)c(=O)c2cc1OC	?	-108*	-5%
Cc1ccccc1N=Nc1c(C)[nH]n(-c2ccccc2)c1=O	4%	nt	nt
CN1CCN(c2ccc(C(=O)c3ccc(F)cc3)cc2)CC1	-14%	-4	-10%
SMILES	ALDH1A1 block	PNC assembly inh	HPGD inh
CC(C)c1ccc(/C=C/C(=O)NCCC2=CCCCC2)cc1	4.5µM*	?	-25%
c1ccc2c(c1)CCN(C1=Nc3cccc4cccc1c34)C2	-9%	nt	nt
CS(=O)(=O)N(CC(=O)NCCSCc1c(F)cccc1Cl)c1ccc2c(c1)OCO2	2.5µM*	-24	-13%
Cc1csc(NC(=O)CSc2nc3sc(C)c(C)c3c(=O)[nH]2)n1	18µM*	?	13µM*
COC(=O)c1ccc(OCC2c3cc(OC)c(OC)cc3CCN2C(=O)C2CC2)cc1 (centres undefined)	?	24	-24%
NNC(=O)c1cc(Cl)ccc1Cl	?	-27	-2%
CCCOc1ccc(OCCN2CCCC(C)C2)cc1 (centres undefined)	?	9	-9%
O=C(NNS(=O)(=O)c1ccccc1[N+](=O)[O-])c1ccc(F)cc1	-10%	nt	nt
O=C(CN1CCCCC1)Nc1ccccc1NC(=O)CN1CCCCC1	1%	?	-2%
CN(c1ccccc1)S(=O)(=O)c1ccc(NC(=O)c2cccs2)cc1	1%	nt	nt
CCOC(=O)c1c(NC(=O)c2ccncc2)sc(C)c1C	13µM*	nt	nt
CCn1c(=O)n(CCc2ccccc2)c(=O)c2c3c(sc21)CCCC3	-2%	1	-8%
N/C(Cn1cncn1)=N\NC(=O)C(=O)Nc1cccc(C(F)(F)F)c1	4%	nt	nt
CCCCCn1c(=S)[nH]c2cc(C(=O)N3CCCC3)ccc2c1=O	10%	nt	nt
Cc1nc(Nc2nc(CSc3nc4ccccc4[nH]3)cc(=O)[nH]2)nc2ccccc12	-7%	-97*	-14%
CCCCC(C)(O)C/C=C/[C@H]1[C@H](O)CC(=O)[C@@H]1CCCCCCC(=O)O (some centres undefined)	1%	nt	-9%
O=c1c2c3c(sc2n(CCN2CCCCC2)c(=O)n1Cc1ccco1)CCCCC3	5.6µM*	-2	-16%
COc1ccc2cc(C(c3nnnn3Cc3ccccc3)N3CCCCCC3)c(=O)[nH]c2c1 (centres undefined)	14µM*	2	-8%
CCOC(=O)c1sc(/N=C/c2c(C)[nH]n(-c3ccccc3)c2=O)c(C#N)c1C	-4%	-112*	-19%
O=S(=O)(c1ccccc1)N(CC(F)(F)F)c1ccc(C(O)(C(F)(F)F)C(F)(F)F)cc1	17%	nt	-5%
c1ccc(CSc2ccc(-c3ccccn3)nn2)nc1	-7%	nt	nt
CC(CCc1ccccc1)NC(=O)CN1CCN(c2ccc(O)cc2)CC1 (centres undefined)	8.9µM*	nt	nt
CSc1nc(N)nc(SCC(=O)c2ccccc2)c1C#N	?	30	-29%
CC1CCc2cc(F)ccc2N1C(=O)CSc1nnc2c(n1)[nH]c1ccccc12 (centres undefined)	-9%	44	-28%
O=C(CSc1ccc(-c2ccco2)nn1)c1ccc(F)cc1	3.2µM*	-22	?
SMILES	ALDH1A1 block	PNC assembly inh	HPGD inh
COc1ccc2c(c1)C(=O)N(c1ccc(C)cc1C)C(=O)C2	?	55	?
CO[C@H]1COC(=O)[C@H](C)COC(=O)[C@@H](OCc2ccccc2)/C=C\[C@@H]1C	-15%[13.5 µM]	nt	nt
COc1ccc(CC(=O)Nc2ccc(C(=O)Nc3ccccc3C(=O)O)cc2)cc1OC	28µM*	?	-16%
CCn1nnc(NC(=O)c2cccnc2Cl)n1	19%	42	-2%
CCOc1ccc(C=NC23CN4CN(CN(C4)C2)C3)cc1	20µM*	38	-11%
CC(=O)c1c(C)[nH]c(C(=O)CSc2nnc(-c3cccs3)n2Cc2ccccc2)c1C	13µM*	?	?
Cc1ccc(Nc2nc3ccccc3s2)cc1	6%	42	-8%
O=C(Nc1cccc(C(F)(F)F)c1)C(=O)N1CCCCC1	6%	nt	nt
Cc1c(NC(=O)c2ccc(Br)s2)c(=O)n(-c2ccccc2)n1C	10%	nt	nt
CC(C)(C)NC(=O)NC(=O)CN1CCN(c2ccccc2)CC1	-4%	nt	nt
O=C(O)C(=Cc1ccc(-c2ccccc2)cc1)C(=O)O	-13%[13.5 µM]	nt	-2%
CC1=Nn2c(nnc2C2CCCCC2)SC1	?	33	28µM*
Cn1c(=O)[nH]c(=O)c2c1nc(N1CCOCC1)n2CCc1ccccc1	4%	nt	nt
O=c1cc(-c2ccc(O)cc2)oc2c([C@H]3O[C@@H](CO)[C@@H](O)[C@@H](O)[C@@H]3O)c(O)cc(O)c12	-6%[20.9 µM]	nt	-7%
